This is an account of results in PubChem BioAssay (NCATS).

Molecules are shown by their SMILES. Inconclusive results are not listed. Where a call stands in place of a potency, no number is given. Calls of active or inactive are those of the source. Calls follow the shape of the dose curve; as a rule, active = well fitted curve in the direction sought with a large enough effect; inconclusive = small, poorly fitted or top-dose-only effect, or another doubt; inactive = no such curve, though single readings can be large; an effect the other way counts as inactive or inconclusive.
Potency is read from the fitted curve at half-maximal effect.

The first test in a line: qHTS of pediatric cancer cell lines to identify multiple opportunities for drug repurposing: Primary screen for BT-37 cells (AID 1347094). The note with it: BT-37 viability, CellTiter-Glo luminescence, 48 h; series mostly up to 57.3 µM. The gist of the method:
(§1)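 Phenotypic viability qHTS, 48 h compound exposure, CellTiter-Glo luminescence read-out; multi-concentration dosing so that potency and efficacy derive directly from the primary screen's curves.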
Consider `COc1c(N2C[C@@H]3CCCN[C@@H]3C2)c(F)cc2c(=O)c(C(=O)O)cn(C3CC3)c12`, for which the Potency result was “inactive”.
Same read-out and setting: for `CCO[C@H](Cc1ccc(OCCc2ccc(OS(C)(=O)=O)cc2)cc1)C(=O)O` the value was “inactive”; for `CC(C)(C)NCC(O)COc1ccccc1OCC1CCCO1` (stereo not drawn), “inactive”.
Same read-out and setting: for `Cc1cc(O)c2c(O)c3c(O)cccc3cc2c1` the value was “inactive”.
Still for that read-out and setting: for `CCC(C(=O)OCCN1CCOC(c2ccccc2)C1C)c1ccccc1` (stereo not drawn) the value was “inactive”.
Regarding `O=C1[C@@H]2[C@H]3CC[C@H](C3)[C@@H]2C(=O)N1CCCCN1CCN(c2ncccn2)CC1`, the Potency result was “inactive”.
`O=C1CC2(CCCC2)CC(=O)N1CCNCC1COc2ccccc2O1` (stereo not drawn): the Potency result is “inactive”.
On the same count and under the same terms, for `COC(=O)c1cc(S(N)(=O)=O)ccc1OC` the value was “inactive”; for `CO/N=C(\C(=O)O)c1csc(NC(=O)CCl)n1`, “inactive”; for `Cc1ccc(C(=O)Oc2ccc(C(O)CNC(C)(C)C)cc2OC(=O)c2ccc(C)cc2)cc1` (stereo not drawn), “inactive”.
Still for that read-out and setting: for `O=C(O)c1ccccc1Nc1cc(Cl)ccc1C(=O)O` the value was “inactive”.
Same read-out and setting: for `CC(=O)OCC(=O)Nc1cc(C#N)cc(NC(=O)COC(C)=O)c1Cl` the value was “inactive”; for `O=C(O)c1ccc(OCCN2CCCCC2)cc1`, “inactive”; for `CN(C)C(=O)CNC(=O)Cc1ccccc1`, “inactive”.
`C[C@]12CCC(=O)C=C1CC[C@@H]1[C@@H]2[C@@H](O)C[C@@]2(C)[C@H]1CC[C@]2(O)C(=O)COC(=O)CCC(=O)O`: the Potency result was “inactive”.
Still for that read-out and setting: for `C=C(C)C(=O)OCC(O)CO` (stereo not drawn) the value was “inactive”.
Same read-out and setting: for `O=C(O)C(=O)Nc1cccc(-c2nn[nH]n2)c1` the value was “inactive”.
As for `Cc1ccccc1N1CCN(CCc2nnc3n2CCCC3)CC1`, the Potency result was “inactive”.
Same read-out and setting: for `OCCc1ccccc1` the value was “inactive”.
Still for that read-out and setting: for `CN1C(=O)c2ccccc2C1=O` the value was “inactive”; for `CCCCOCCOC(=O)c1cccnc1`, “inactive”; for `Nc1ccc(C(=O)N2CC3CC(CN(Cc4ccccc4)C3)C2)cc1`, “inactive”.
Still for that read-out and setting: for `Cc1[nH]cnc1-c1ccc(Cl)cc1` the value was “inactive”; for `COc1cc(C(=O)OC(COCCC(C)C)CN2CCOCC2)cc(OC)c1OC` (stereo not drawn), “inactive”; for `C[C@H]1C[C@@H]2[C@H]([C@@H](O)C[C@@]3(C)[C@H]2CC[C@]3(O)C(=O)CO)[C@@]2(C)C=CC(=O)C=C12`, “inactive”.
For `CC(Oc1c(Cl)cccc1Cl)C1=NCCN1` (stereo not drawn), the Potency entry is “inactive”.
On the same count and under the same terms, for `COC(=O)c1cc(Cl)ccc1OC` the value was “inactive”; for `Cc1ccc2ccc(Cl)cc2n1`, “inactive”.
Same read-out and setting: for `CCCCCCCCCCCCCCCCCCN(C)C` the value was “inactive”; for `Oc1cccc2[nH]ccc12`, “inactive”; for `CN(C)CCN1CCN(c2cccc(Cl)c2)C1=O`, “inactive”.
The same measure, in the same setting: for `Cc1ccc(C(C)OC(=O)C2(C)CCC(C(=O)O)C2(C)C)cc1` (stereo not drawn) the value was “inactive”; for `N#CC1(c2ccc(F)cc2)CCC(=O)CC1`, “inactive”.
Turning to `CCCCCCCCCCCCCCCC[n+]1ccccc1`, the Potency is 15.5 µM (active).
The same measure, in the same setting: for `O=C(O)CNC(=O)CNC(=O)CNC(=O)CSC(=O)c1ccccc1` the value was “inactive”.
`COc1cc(OC)nc(O[C@H](C(=O)O)C(OC)(c2ccccc2)c2ccccc2)n1`: the Potency entry is “inactive”.
Same read-out and setting: for `NC(=O)COCCN1CCN(C(c2ccccc2)c2ccc(Cl)cc2)CC1` (stereo not drawn) the value was “inactive”.
Same read-out and setting: for `C1=CC2C3C=CC(C3)C2C1` (stereo not drawn) the value was “inactive”; for `OC1(c2ccccc2)CCNCC1`, “inactive”.

A short description of another test: qHTS of pediatric cancer cell lines to identify multiple opportunities for drug repurposing: Primary screen for NB-EBc1 cells (AID 1347095). The note with it: NB-EBc1 neuroblastoma viability, CellTiter-Glo luminescence, 48 h; series mostly up to 46 µM. The gist of the method: as §1
In the case of `COc1c(N2C[C@@H]3CCCN[C@@H]3C2)c(F)cc2c(=O)c(C(=O)O)cn(C3CC3)c12`, the Potency result was “inactive”.
Same read-out and setting: for `CCO[C@H](Cc1ccc(OCCc2ccc(OS(C)(=O)=O)cc2)cc1)C(=O)O` the value was “inactive”; for `CC(C)(C)NCC(O)COc1ccccc1OCC1CCCO1` (stereo not drawn), “inactive”.
Still for that read-out and setting: for `Cc1cc(O)c2c(O)c3c(O)cccc3cc2c1` the value was “inactive”.
The same measure, in the same setting: for `CCC(C(=O)OCCN1CCOC(c2ccccc2)C1C)c1ccccc1` (stereo not drawn) the value was “inactive”; for `O=C1[C@@H]2[C@H]3CC[C@H](C3)[C@@H]2C(=O)N1CCCCN1CCN(c2ncccn2)CC1`, “inactive”.
For `O=C1CC2(CCCC2)CC(=O)N1CCNCC1COc2ccccc2O1` (stereo not drawn), the Potency result is “inactive”.
Still for that read-out and setting: for `COC(=O)c1cc(S(N)(=O)=O)ccc1OC` the value was “inactive”; for `CO/N=C(\C(=O)O)c1csc(NC(=O)CCl)n1`, “inactive”.
Same read-out and setting: for `Cc1ccc(C(=O)Oc2ccc(C(O)CNC(C)(C)C)cc2OC(=O)c2ccc(C)cc2)cc1` (stereo not drawn) the value was “inactive”; for `O=C(O)c1ccccc1Nc1cc(Cl)ccc1C(=O)O`, “inactive”; for `CC(=O)OCC(=O)Nc1cc(C#N)cc(NC(=O)COC(C)=O)c1Cl`, “inactive”.
The same measure, in the same setting: for `O=C(O)c1ccc(OCCN2CCCCC2)cc1` the value was “inactive”; for `CN(C)C(=O)CNC(=O)Cc1ccccc1`, “inactive”; for `C[C@]12CCC(=O)C=C1CC[C@@H]1[C@@H]2[C@@H](O)C[C@@]2(C)[C@H]1CC[C@]2(O)C(=O)COC(=O)CCC(=O)O`, “inactive”.
On to `C=C(C)C(=O)OCC(O)CO` (stereo not drawn), for which the Potency entry is “inactive”.
Same read-out and setting: for `O=C(O)C(=O)Nc1cccc(-c2nn[nH]n2)c1` the value was “inactive”; for `Cc1ccccc1N1CCN(CCc2nnc3n2CCCC3)CC1`, “inactive”; for `OCCc1ccccc1`, “inactive”.
In the case of `CN1C(=O)c2ccccc2C1=O`, the Potency entry was “inactive”.
On the same count and under the same terms, for `CCCCOCCOC(=O)c1cccnc1` the value was “inactive”; for `Nc1ccc(C(=O)N2CC3CC(CN(Cc4ccccc4)C3)C2)cc1`, “inactive”.
Still for that read-out and setting: for `Cc1[nH]cnc1-c1ccc(Cl)cc1` the value was “inactive”; for `COc1cc(C(=O)OC(COCCC(C)C)CN2CCOCC2)cc(OC)c1OC` (stereo not drawn), “inactive”.
Same read-out and setting: for `C[C@H]1C[C@@H]2[C@H]([C@@H](O)C[C@@]3(C)[C@H]2CC[C@]3(O)C(=O)CO)[C@@]2(C)C=CC(=O)C=C12` the value was “inactive”.
`CC(Oc1c(Cl)cccc1Cl)C1=NCCN1` (stereo not drawn): the Potency entry is “inactive”.
Same read-out and setting: for `COC(=O)c1cc(Cl)ccc1OC` the value was “inactive”; for `Cc1ccc2ccc(Cl)cc2n1`, “inactive”.
Regarding `CCCCCCCCCCCCCCCCCCN(C)C`, the Potency entry is “inactive”.
With `Oc1cccc2[nH]ccc12`, the Potency result was “inactive”.
On the same count and under the same terms, for `CN(C)CCN1CCN(c2cccc(Cl)c2)C1=O` the value was “inactive”; for `Cc1ccc(C(C)OC(=O)C2(C)CCC(C(=O)O)C2(C)C)cc1` (stereo not drawn), “inactive”.
As for `N#CC1(c2ccc(F)cc2)CCC(=O)CC1`, the Potency entry is “inactive”.
Same read-out and setting: for `CCCCCCCCCCCCCCCC[n+]1ccccc1` the value was 18.8 µM (active); for `O=C(O)CNC(=O)CNC(=O)CNC(=O)CSC(=O)c1ccccc1`, “inactive”.
Consider `COc1cc(OC)nc(O[C@H](C(=O)O)C(OC)(c2ccccc2)c2ccccc2)n1`, for which the Potency result is “inactive”.
The same measure, in the same setting: for `NC(=O)COCCN1CCN(C(c2ccccc2)c2ccc(Cl)cc2)CC1` (stereo not drawn) the value was “inactive”; for `C1=CC2C3C=CC(C3)C2C1` (stereo not drawn), “inactive”; for `OC1(c2ccccc2)CCNCC1`, “inactive”.
